# Values without a mark were called inactive. Inconclusive results are not listed. A call without a number means that no potency is given here. Calls of active or inactive are those of the source. The call rests on the fitted dose curve; in most records, active means well fitted curve in the direction sought with a large enough effect in the repeat runs; inconclusive means weak or mixed curves; inactive means no such curve, though single readings can be large; an effect the other way counts as inactive or inconclusive.
# What was measured:
# [1] = A CellTox Green Cytotoxicity Assay to monitor cytotoxicity in HEK293 cells - 40 hour (AID 1224871); further: nearly all actives have a fitted effect of over 45% in size; further: potency means the concentration at half of the fitted maximal effect
# Procedure, shortened: (§1)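 Seeding of HEK293 cells together with cytotoxicity dye preceded a 5 h incubation at 37 C/5% CO2. Test compounds in DMSO were then added and fluorescence monitored across 40 h.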
# [2] = qHTS RealTime-Glo MT Cell Viability Assay in HepG2 cells - 8 hour (AID 1224873); further: nearly all actives have a fitted effect of over 55% in size
# Procedure, shortened: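 Real-time viability: cells seeded at 600 per well together with NanoLuc and cell-permeant prosubstrate, compounds added after 5 h incubation. Luminescence tracked at 0, 8, 16, 24, 32 and 40 h of exposure.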
# [3] = A CellTox Green Cytotoxicity Assay to monitor cytotoxicity in HEK293 cells - 24 hour (AID 1224875); further: nearly all actives have a fitted effect of over 45% in size; further: potency means the concentration at half of the fitted maximal effect
# Procedure, shortened: as §1
# [4] = A CellTox Green Cytotoxicity Assay to monitor cytotoxicity in HepG2 cells - 16 hour (AID 1224876); further: nearly all actives have a fitted effect of over 45% in size; further: potency means the concentration at half of the fitted maximal effect
# Procedure, shortened: (§2)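 Nonlytic assay: viable cells exclude the dye, so fluorescence scales with cell death. HepG2 at 600 cells/well, compounds added after 5 h, signal read across 40 h.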
# [5] = qHTS RealTime-Glo MT Cell Viability Assay in HepG2 cells - 32 hour (AID 1224877); further: nearly all actives have a fitted effect of over 55% in size
# Procedure, shortened: (§3)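 Tox21 10K library screened in qHTS format on HepG2 cells carrying RealTime-Glo reagents. Compounds were added after a 5 h preincubation, and the luminescent signal from continuous culture was measured repeatedly during 40 h treatment.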
# [6] = A CellTox Green Cytotoxicity Assay to monitor cytotoxicity in HepG2 cells - 24 hour (AID 1224878); further: nearly all actives have a fitted effect of over 45% in size; further: potency means the concentration at half of the fitted maximal effect
# Procedure, shortened: as §2
# [7] = qHTS RealTime-Glo MT Cell Viability Assay in HEK293 cells - 0 hour (AID 1224880)
# Procedure, shortened: (§4)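 Tox21 screen in HEK293 using RealTime-Glo MT chemistry, with cells and reagent co-dispensed. Luminescence proportional to viable cell number was captured at intervals during 40 h compound exposure at 37 C.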
# [8] = A CellTox Green Cytotoxicity Assay to monitor cytotoxicity in HEK293 cells - 32 hour (AID 1224881); further: nearly all actives have a fitted effect of over 40% in size; further: potency means the concentration at half of the fitted maximal effect
# Procedure, shortened: as §1
# [9] = A CellTox Green Cytotoxicity Assay to monitor cytotoxicity in HepG2 cells - 0 hour (AID 1224882); further: nearly all actives have a fitted effect of over 35% in size; further: potency means the concentration at half of the fitted maximal effect
# Procedure, shortened: as §2
# [10] = A CellTox Green Cytotoxicity Assay to monitor cytotoxicity in HepG2 cells - 32 hour (AID 1224883); further: nearly all actives have a fitted effect of over 50% in size; further: potency means the concentration at half of the fitted maximal effect
# Procedure, shortened: as §2
# [11] = A CellTox Green Cytotoxicity Assay to monitor cytotoxicity in HEK293 cells - 8 hour (AID 1224884); further: nearly all actives have a fitted effect of over 35% in size; further: potency means the concentration at half of the fitted maximal effect
# Procedure, shortened: as §1
# [12] = qHTS RealTime-Glo MT Cell Viability Assay in HepG2 cells - 16 hour (AID 1224885); further: nearly all actives have a fitted effect of over 50% in size
# Procedure, shortened: as §3
# [13] = A CellTox Green Cytotoxicity Assay to monitor cytotoxicity in HEK293 cells - 16 hour (AID 1224888); further: nearly all actives have a fitted effect of over 35% in size; further: potency means the concentration at half of the fitted maximal effect
# Procedure, shortened: as §1
# [14] = qHTS RealTime-Glo MT Cell Viability Assay in HepG2 cells - 0 hour (AID 1224889); further: nearly all actives have a fitted effect of over 50% in size
# Procedure, shortened: as §3
# [15] = A CellTox Green Cytotoxicity Assay to monitor cytotoxicity in HepG2 cells - 8 hour (AID 1224890); further: nearly all actives have a fitted effect of over 45% in size; further: potency means the concentration at half of the fitted maximal effect
# Procedure, shortened: as §2
# [16] = qHTS RealTime-Glo MT Cell Viability Assay in HEK293 cells - 16 hour (AID 1224872); further: nearly all actives have a fitted effect of over 50% in size; further: potency means the concentration at half of the fitted maximal effect
# Procedure, shortened: (§5)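 Luminescence generated by NanoLuc from substrate produced by living HEK293 cells served as the viability signal. Each value reflects the reading at its stated time point during continuous 40 h compound exposure at 37 C.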
# [17] = A CellTox Green Cytotoxicity Assay to monitor cytotoxicity in HepG2 cells - 40 hour (AID 1224879); further: nearly all actives have a fitted effect of over 40% in size; further: potency means the concentration at half of the fitted maximal effect
# Procedure, shortened: as §2
# [18] = qHTS RealTime-Glo MT Cell Viability Assay in HEK293 cells - 8 hour (AID 1224887); further: nearly all actives have a fitted effect of over 50% in size; further: potency means the concentration at half of the fitted maximal effect
# Procedure, shortened: as §4
# [19] = qHTS RealTime-Glo MT Cell Viability Assay in HEK293 cells - 40 hour (AID 1224874); details: RealTime-Glo luminescence; max response: stronger effect = lower value; further: nearly all actives have a fitted effect of over 50% in size; further: potency means the concentration at half of the fitted maximal effect
# Procedure, shortened: as §4
# [20] = qHTS RealTime-Glo MT Cell Viability Assay in HEK293 cells - 24 hour (AID 1224886); further: nearly all actives have a fitted effect of over 50% in size; further: potency means the concentration at half of the fitted maximal effect
# Procedure, shortened: as §5
smiles,measurement,setting,value
O=C1CCC(C2CCCCC2)CC1,Potency,[1],49 µM (active)
same,outcome,[2],inactive
same,Potency,[3],43.6 µM (active)
same,Potency,[4],38.9 µM (active)
same,Potency,[5],inactive
same,Potency,[6],38.9 µM (active)
same,outcome,[7],inactive
same,Potency,[8],43.6 µM (active)
same,Potency,[9],38.9 µM (active)
same,Potency,[10],38.9 µM (active)
same,Potency,[11],43.6 µM (active)
same,outcome,[12],inactive
same,Potency,[13],43.6 µM (active)
same,Potency,[14],inactive
same,Potency,[15],27.5 µM (active)
CCOc1ccccc1N,Potency,[16],inactive
same,outcome,[2],inactive
same,Potency,[3],inactive
same,Potency,[4],inactive
same,Potency,[5],inactive
same,Potency,[6],inactive
same,Potency,[17],inactive
same,outcome,[7],inactive
same,Potency,[8],inactive
same,Potency,[9],inactive
same,Potency,[10],inactive
same,Potency,[11],inactive
same,outcome,[12],inactive
same,Potency,[18],inactive
same,Potency,[13],inactive
same,Potency,[14],inactive
same,Potency,[15],inactive
CCCCNc1ccc(C(=O)OCCN(CC)CC)cc1,Potency,[1],inactive
same,outcome,[2],inactive
same,max response,[19],-22.9%
same,Potency,[3],inactive
same,Potency,[4],inactive
same,Potency,[5],inactive
same,Potency,[6],inactive
same,Potency,[17],inactive
same,outcome,[7],inactive
same,Potency,[8],inactive
same,Potency,[9],inactive
same,Potency,[10],inactive
same,Potency,[11],inactive
same,outcome,[12],inactive
same,Potency,[18],inactive
same,Potency,[13],inactive
same,Potency,[14],inactive
same,Potency,[15],inactive
COc1ccc2nc(NC(=O)Nc3ccccc3)sc2c1,Potency,[1],26.8 µM (active)
same,outcome,[2],inactive
same,Potency,[19],6.01 µM (active)
same,Potency,[4],inactive
same,Potency,[5],inactive
same,outcome,[7],inactive
same,Potency,[9],inactive
same,Potency,[11],inactive
same,outcome,[12],inactive
same,Potency,[20],4.77 µM (active)
same,Potency,[13],inactive
same,Potency,[14],inactive
same,Potency,[15],inactive
CCOc1ccc(OCC)c(Cl)c1,Potency,[16],inactive
same,outcome,[2],inactive
same,max response,[19],5.94%
same,Potency,[3],inactive
same,Potency,[4],inactive
same,Potency,[5],inactive
same,Potency,[6],inactive
same,outcome,[7],inactive
same,Potency,[8],inactive
same,Potency,[9],inactive
same,Potency,[10],inactive
same,Potency,[11],inactive
same,outcome,[12],inactive
same,Potency,[20],inactive
same,Potency,[18],inactive
same,Potency,[13],inactive
same,Potency,[14],inactive
same,Potency,[15],inactive
OCc1c2ccccc2cc2ccccc12,Potency,[1],inactive
same,outcome,[2],inactive
same,Potency,[4],inactive
same,Potency,[5],inactive
same,Potency,[6],inactive
same,Potency,[17],inactive
same,outcome,[7],inactive
same,Potency,[8],inactive
same,Potency,[9],inactive
same,Potency,[10],inactive
same,Potency,[11],inactive
same,outcome,[12],inactive
same,Potency,[13],inactive
same,Potency,[14],inactive
same,Potency,[15],inactive
CC1(C)C(=O)N(Cl)C(=O)N1Br,Potency,[1],inactive
same,outcome,[2],inactive
same,max response,[19],17%
same,Potency,[3],inactive
same,Potency,[4],inactive
same,Potency,[5],inactive
same,Potency,[6],inactive
same,Potency,[17],inactive
same,outcome,[7],inactive
same,Potency,[8],inactive
same,Potency,[9],inactive
same,Potency,[10],inactive
same,Potency,[11],inactive
same,outcome,[12],inactive
same,Potency,[20],inactive
same,Potency,[18],inactive
same,Potency,[13],inactive
same,Potency,[14],inactive
same,Potency,[15],inactive
O=C1Nc2ccc([N+](=O)[O-])cc2C1=O,Potency,[1],inactive
same,outcome,[2],inactive
same,Potency,[3],inactive
same,Potency,[4],inactive
same,Potency,[5],inactive
same,Potency,[6],inactive
same,Potency,[17],inactive
same,Potency,[8],inactive
same,Potency,[9],inactive
same,Potency,[10],inactive
same,Potency,[11],inactive
same,outcome,[12],inactive
same,Potency,[13],inactive
same,Potency,[14],inactive
same,Potency,[15],inactive
CC1=C2[C@H](/C=C(\C)C(=O)O)CC[C@@H](C)[C@H]2CC1,Potency,[16],36 µM (active)
same,outcome,[2],inactive
same,Potency,[4],inactive
same,Potency,[5],inactive
same,Potency,[6],inactive
same,Potency,[17],inactive
same,outcome,[7],inactive
same,Potency,[9],inactive
same,Potency,[10],inactive
same,Potency,[20],36 µM (active)
same,Potency,[18],25.5 µM (active)
same,Potency,[14],inactive
same,Potency,[15],inactive
CC/C=C\CCOC(=O)CCCCC,Potency,[16],inactive
same,max response,[19],-9.86%
same,Potency,[3],inactive
same,Potency,[4],inactive
same,Potency,[5],inactive
same,Potency,[6],inactive
same,Potency,[17],inactive
same,outcome,[7],inactive
same,Potency,[10],inactive
same,Potency,[20],inactive
same,Potency,[18],inactive
same,Potency,[13],inactive
O=C(O)C(=O)Cc1c[nH]c2ccccc12,Potency,[1],inactive
same,outcome,[2],inactive
same,max response,[19],2.14%
same,Potency,[4],inactive
same,Potency,[5],inactive
same,Potency,[6],inactive
same,outcome,[7],inactive
same,Potency,[8],inactive
same,Potency,[9],inactive
same,Potency,[10],inactive
same,Potency,[11],inactive
same,outcome,[12],inactive
same,Potency,[20],inactive
same,Potency,[18],inactive
same,Potency,[13],inactive
CCOc1ccc(NS(=O)(=O)c2ccc(N)cc2)nn1,Potency,[1],inactive
same,outcome,[2],inactive
same,Potency,[3],inactive
same,Potency,[4],inactive
same,Potency,[5],inactive
same,Potency,[6],inactive
same,Potency,[17],inactive
same,outcome,[7],inactive
same,Potency,[8],inactive
same,Potency,[9],inactive
same,Potency,[10],inactive
same,outcome,[12],inactive
same,Potency,[13],inactive
same,Potency,[14],inactive
same,Potency,[15],inactive
CCCCOc1cc(C(=O)NCCN(CC)CC)c2ccccc2n1,outcome,[2],inactive
same,Potency,[3],inactive
same,Potency,[5],inactive
same,Potency,[6],21.3 µM (active)
same,Potency,[17],23.9 µM (active)
same,outcome,[7],inactive
same,Potency,[8],inactive
same,Potency,[9],inactive
same,Potency,[10],23.9 µM (active)
same,Potency,[11],inactive
same,outcome,[12],inactive
same,Potency,[13],inactive
same,Potency,[14],inactive
same,Potency,[15],inactive
